Structures are written as SMILES. Among all 370,000 compounds or so, about 1,600 (0.43%) were called active. The full list was thinned out, with actives kept by preference. Values without a mark were called inactive. No stated cut-off is given here; in the data, active means inhibition above about 24%; inactive means the rest.

For this experiment, the target named is Major prion protein (Homo sapiens) (UniProt P04156). Briefly: inhibitors of human cell surface prion protein PrPC, primary screen, cell-based, TR-FRET (AID 720596). Further: 0% = median of the test wells and 100% = reference compound wells. The note with it: TR-FRET read-out, at 13.8 µM, hits give high values.
With `O=C(COc1ccc2ccc(=O)oc2c1)NCC(O)c1ccccc1` (stereo not drawn), the inhibition is -8.2%. To `CCOC(=O)C1(Cc2ccc(Cl)cc2)CCN(C(C)CCn2cccn2)CC1` (stereo not drawn) belongs -7.01%; to `COc1ccc2c(CC(=O)OCC(=O)Nc3ccccc3[N+](=O)[O-])coc2c1`, -12.7%; to `CN(C(=O)COC(=O)CCCc1c[nH]c2ccccc12)c1c(N)n(Cc2ccccc2)c(=O)[nH]c1=O`, 7.89%. To `Cc1ccc(CSc2ccc(S(=O)(=O)N3CCCCC3)cn2)cc1` belongs 33.8% (active). Next, `CC(=O)c1ccc(S(=O)(=O)N(C)CCCC(=O)N(C)Cc2ccccc2F)cc1`: 3.84%; `CC(=O)Nc1ccc(S(=O)(=O)NNC(=O)CCc2ccccc2)cc1`: -0.14%; `O=C(Nc1ccc(N2CCN(C(=O)c3ccccc3)CC2)c(Cl)c1)c1ncn[nH]1`: 11.2%. Consider `CCCn1c(=S)[nH]c2ccc(C(F)(F)F)cc21`, for which the inhibition is 12.2%. Next, `COc1ccc(S(=O)(=O)N2CCCC(C(=O)N3CCN(C)CC3)C2)cc1C` (stereo not drawn): 2.94%; `O=c1[nH]cccc1-c1nc2ccccc2n1Cc1ccc(Cl)cc1`: 48.8% (active). To `CCN(CC)N=Nc1cccc(NC(C)=O)c1` belongs -7.3%; to `O=C(Cn1nnc(-c2ccccc2)n1)NC(=O)NC1CCCC1`, 1.46%; to `COc1ccc(OC)c(-n2c(=S)[nH]c3cc(C(=O)N4CCCCC4)ccc3c2=O)c1`, 2.99%.

As for `COC(=O)c1ccc2nc(-c3cccc(Br)c3)c(Cc3ccc(OC)cc3C)n2c1`, the inhibition is -3.29%. Consider `O=C(CCCOc1ccccc1)Nc1cccc(C(=O)O)c1`, for which the inhibition is 2.69%. Consider `O=C(NNC(=O)C(O)c1ccccc1)NC1CCCCC1` (stereo not drawn), for which the inhibition is 5.45%. Next, `CN(C)C(=O)CCc1ccc2c3c([nH]c2c1)[C@]1(C)[C@@H](C(=O)N2CCCCC2)C[C@H](CC(=O)NCCC2=CCCCC2)C(=O)N1CC3`: -3.09%; `Cc1sc2ncnc(SCC(=O)Nc3ccc(CN4CCCC4)cc3)c2c1C`: 33.7% (active); `Cc1ccc(NC(=O)N2c3ccccc3SC2c2ccco2)c(C)c1` (stereo not drawn): 2.15%. To `O=C(OCCN1C(=O)c2ccccc2C1=O)Oc1ccccc1` belongs -3.25%; to `COc1cc(C(=O)N2Cc3ccc(Br)cc3-n3nncc3C2)cc(OC)c1OC`, -0.36%. To `FC(F)(F)c1cccc(NC(=S)OC2CCC23CCC(c2ccccc2)CC3)c1` (stereo not drawn) belongs 24.4% (active).

On to `COc1ccc(OC)c(NC(=O)c2cc(-c3cc(F)ccc3OCC3CCCO3)n[nH]2)c1` (stereo not drawn), for which the inhibition was 84.9% (active). Next, `O=C(N/N=C/c1c(O)n(C2CC2)c(=S)[nH]c1=O)c1ccccc1`: -3.29%. To `CCNc1nc(NCC)nc(N(C)n2cnnc2)n1` belongs 3.48%; to `COc1ccc(C)cc1NC(=O)CNCc1cccs1`, 0.34%; to `CN1CCn2cnc(C(=O)NCC(=O)OC(C)(C)C)c2C1=O`, -0.34%.

For the molecule `N#Cc1c(-c2ccc(F)cc2)cc(C2CC2)nc1SCC(=O)c1cccs1`, the inhibition was 8.6%.

Take `C=CCN1C(=O)C2(C(C(=O)OCC)=C(N)Oc3c2c(=O)oc2ccccc32)c2ccccc21` (stereo not drawn): the inhibition is 8.11%.

Turning to `CSc1ncc(C(=O)Nc2ccc(C)cc2C)c(C)n1`, the inhibition was -0.45%. In the case of `Cc1sc2ncnc(SCC(=O)NC3CCS(=O)(=O)C3)c2c1C` (stereo not drawn), the inhibition is 9.26%. Regarding `O=C(COC(=O)c1cnccn1)Nc1ccc(Cl)cc1C(F)(F)F`, the inhibition was 5.86%.

Take `Cc1ccccc1N1CCN(C(=O)c2cccnc2)CC1`: the inhibition was -4.83%. Next, `CCCCc1nc2cc(C(=O)NCCc3cnn(C)c3)ccc2o1`: -7.17%. Next, `C=CCn1c(O)c(/C=N/N2CCOCC2)c(=O)[nH]c1=S`: -4.21%; `CCNC(=O)Nc1ccc(S(=O)(=O)Nc2cnc(C)nc2C)cc1`: -5.43%; `Cc1cccc(NC(=O)c2nc(S(=O)(=O)Cc3ccccc3)ncc2Cl)c1`: 70.4% (active). To `CCn1c(SCC(=O)Nc2nc(C)cs2)nnc1C(C)NC(=O)c1ccccc1` (stereo not drawn) belongs -3.46%; to `Cc1noc(C)c1NC(=O)Nc1ccc2c(c1)C(=O)N([C@H](C)CO)C[C@H](C)[C@@H](CN(C)S(=O)(=O)c1cn(C)cn1)O2`, 3.79%; to `CSc1nccc(NC(=O)c2ccc(C(C)(C)C)cc2)n1`, 29.4% (active). `O=C(CCCCCN1C(=O)C2C3C=CC(C3)C2C1=O)Nc1ccccc1` (stereo not drawn): the inhibition is 3.7%. Next, `CC(=O)N1c2ccc(S(=O)(=O)N3CCCC(C(=O)Nc4cccc(F)c4)C3)cc2CC1C` (stereo not drawn): 51.1% (active).

For `O=C(O)C#Cc1cccc2ccccc12`, the inhibition was 17.9%. To `CCN(CC)c1ccc(C(=O)NNC(=O)CCc2nc3ccccc3c(=O)[nH]2)cc1` belongs 1.99%.

Turning to `COc1ccc(-c2cc(C(F)(F)F)nc(S(C)(=O)=O)n2)cc1OC`, the inhibition is 43.6% (active).

Regarding `Cc1nc(/N=C(\N)NC(=O)NC2CCCCC2)nc2ccccc12`, the inhibition is 27.6% (active). Next, `CC(C)(C)c1ccc(C(=O)Nc2cc(Cl)c(Br)cc2C(=O)O)cc1`: 21%. Next, `O=C(CCN1CCCO1)N1CCCC(N2CCN(c3cccc(C(F)(F)F)c3)CC2)C1` (stereo not drawn): 1.86%; `CCN1CCN(C(=O)C2CCCN(S(=O)(=O)c3ccc(OC)c(OC)c3)C2)CC1` (stereo not drawn): -1.58%.

`COc1cccc(C(=O)N2CCCC(CCC(=O)NCc3ccc(F)c(F)c3)C2)c1` (stereo not drawn): the inhibition is 1.57%. With `O=C(OCC(=O)N1CCCCC1)c1ccc(OC(F)(F)F)cc1`, the inhibition was 8.76%.

With `O=S(=O)(c1ccc(SCc2ccccc2)nc1)N1CCCCCC1`, the inhibition was -0.79%. Next, `Nc1cc2c(cc1Br)-c1ccc(F)cc1C2=O`: -0.15%.

On to `CC(c1cccnc1)N(CCN(C)C)C(=O)Nc1ccc(Cl)c(Cl)c1` (stereo not drawn), for which the inhibition is 2.3%. Next, `CC(C)(C)NC(=O)c1cccc(NC(=O)Cc2ccc(Br)cc2)c1`: 11%. To `COc1ccc(-n2nnnc2SCc2nc(N)nc(N3CCOCC3)n2)cc1` belongs 2.17%; to `CN(CCC(=O)Nc1cc(S(=O)(=O)N(C)C)ccc1Cl)CC(=O)Nc1ccc(F)cc1`, -6.03%.

Turning to `O=C(c1ccc(-c2ccccc2)cc1)C1CCCN(C(=O)c2cncs2)C1` (stereo not drawn), the inhibition is 6.46%. Next, `O=C(/C=C/c1ccc([N+](=O)[O-])o1)NNC(=O)c1ccc(F)cc1`: 64.7% (active). Next, `O=C(CCn1nnnc1CN1CCOCC1)N1CCC(c2ccccc2Cl)C1` (stereo not drawn): 1.76%; `C[C@H]1CN([C@@H](C)CO)C(=O)c2cc(C3=CCCCC3)cnc2O[C@@H]1CN(C)C(=O)Cc1ccccc1`: -9.73%; `NC(=O)C1CCN(Cc2nc3c(Br)cc(Br)cc3c(=O)[nH]2)CC1`: 28.2% (active). As to `N#Cc1c(N)nc2c3c(sc(=N)c2c1N)NC(=O)CC3c1ccccc1Cl` (stereo not drawn), the inhibition is 31.5% (active).

As to `COc1ccc(S(=O)(=O)N2CCOCC2)cc1NC(=O)CSc1ncnc2ccccc12`, the inhibition was 47.3% (active). To `N#CC1=C(N)Oc2[nH]c(=S)[nH]c(=O)c2C12C(=O)Nc1ccccc12` (stereo not drawn) belongs -0.84%. Consider `CCOC(=O)c1c(-c2ccccc2)oc2cc(Br)c(O)cc12`, for which the inhibition is 58.6% (active).

For `CCc1nnc(NC(=O)CSc2nnc(COc3ccc(C#N)cc3)n2-c2ccccc2)s1`, the inhibition was 0.08%. Turning to `CCCCNC(=O)c1onc(CSc2cccc(OC)c2)c1C(=O)O`, the inhibition was 0.43%. Take `COc1ccc(C)cc1NC(=O)CSc1nnc2ccc(-c3ccccn3)nn12`: the inhibition was -1.48%. To `CC(=O)c1c(C)[nH]c(=S)c(C#N)c1-c1ccc(F)cc1` belongs 2.25%. As to `COc1ccc(C(=O)N2CCCCC2c2cc(C(=O)Nc3ccc(F)c(Cl)c3)no2)cc1` (stereo not drawn), the inhibition is -1.86%. To `CC(=O)Nc1cccc(OCC(=O)/C=C2\N(C)c3ccccc3C2(C)C)c1` belongs 29.7% (active). To `COc1ccc(Cl)cc1NC(=O)COc1ccc2c(c1)OCO2` belongs 0.61%. Regarding `COc1ccc(C[C@H]2CN3C(=NC[C@H]3C)N2CCNC(=O)CCC2CCCCC2)cc1`, the inhibition is -0.91%. To `COC(=O)[C@]12C[C@H](CC(=O)NCc3ccc(C)o3)C(=O)N(CCC3=CCCCC3)C1=C[C@H](C(C)(C)C)O[C@@H]2C` belongs 7.81%. To `COc1ccc(CCN2C(=O)C3CC=C(C)CC3C2=O)cc1OC` (stereo not drawn) belongs -3.31%; to `CC(=O)c1nc(N2C(=O)C3CC=C(C)CC3C2=O)sc1C` (stereo not drawn), 38.2% (active). To `Cc1nnc(SCC(=O)NCc2cccs2)[nH]c1=O` belongs 0.4%; to `CC(=O)Nc1ccc(S(=O)(=O)N2CCC(NC(=O)c3ccccc3)CC2)cc1`, -5.81%; to `CN(O)C(=S)c1ccccc1`, 36.8% (active). As for `CC1=CCC2C(=O)N(c3cccc(C(=O)NC(C)c4ccccc4)c3)C(=O)C2C1` (stereo not drawn), the inhibition is -1.98%. To `C=CCNC(=O)CSc1nc2scc(-c3ccco3)c2c(=O)n1CC=C` belongs 25.2% (active). To `CCC(C)[C@@H](C(=O)OC)N(CCc1cn(Cc2ccccc2)nn1)S(=O)(=O)c1ccccc1Br` (stereo partly drawn) belongs 2.07%.

As for `O=C(Nc1cccn(Cc2c(Cl)cccc2Cl)c1=O)c1ccc(Cl)cc1`, the inhibition is 2.47%. Turning to `COc1ccc2c(c1)c(=O)c(C(=O)c1ccc(Cl)cc1)cn2CC(=O)Nc1ccc(F)cc1`, the inhibition was 0.3%. Consider `CC(C)C(=O)N1CCC2(CC1)Oc1ccc(F)cc1C(=O)C21CC(c2ccccc2)=NO1` (stereo not drawn), for which the inhibition is -0.07%. Next, `Nc1[nH]c(C(=O)c2ccc(Br)cc2)c(-c2ccc3c(c2)OCO3)c1C(=O)NCCc1c[nH]c2ccccc12`: -5.16%; `CCCCCCCCn1c2c(c(=N)c3c1CCC3)CCCC2`: 34.1% (active); `Cc1ccnc(NC(=O)C2CCN(S(=O)(=O)c3c(C)c(C)cc(C)c3C)CC2)c1`: 28.1% (active). Next, `O=C1CCCC2=C1C(c1cccs1)CC(=O)N2c1ccc(F)cc1` (stereo not drawn): 0.75%; `CC/C(=N\O)C(C)(C)/[N+]([O-])=C/c1ccc(Br)cc1`: 10.7%.

Take `O=C(Nc1nc2ccc(Cl)cc2s1)c1cc(-c2ccc(Cl)cc2)nc2ccccc12`: the inhibition is 6.81%.

These data come from PubChem BioAssay AID720596 (The Scripps Research Institute Molecular Screening Center, 2013).
